Compound activity deposited in PubChem BioAssay by National Center for Advancing Translational Sciences (NCATS).
Shown are actives, neighbours in structure and some others; about 18% of the full set was active somewhere.
IL1B secr inh: inhibitors of inflammasome signaling (IL-1 beta secretion). activity change, % at 57.5 µM. 360,000 compounds, 4.7% hits. THP-1 LPS/ATP IL-1B secretion, AlphaLISA, 16 h; active compounds read low; in the data active = activity change below about -50%; inconclusive = mostly about -30% to -49%; note: % is set by controls: 0 for no effect and ±100 for the full control effect
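THP-1 cells pretreated 1 hr with compounds (up to 57.5 uM final), then stimulated with LPS (250 ng/mL final) plus ATP (1.25 mM final); secreted IL-1B measured by AlphaLISA after 16 hr, decreased signal indicating inhibition.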
TDP1 cell noCPT: qHTS for Inhibitors of human tyrosyl-DNA phosphodiesterase 1 (TDP1): qHTS in cells in absence of CPT; DT40 Tdp1-/- hTDP1 cells, no CPT, ATP luminescence, 48 h; Potency, µM (highest dose often 46.2 µM), without a hit: top-dose activity change, negative = growth inhibition, most hits filed as inhibitors; 420,000 compounds, 15% hits; AID 686978, 2013; note: potency is the fitted concentration of half-maximal effect; % is set by controls: 0 for no effect and ±100 for the full control effect; nearly all actives have a fitted effect of over 55% in size
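Stably hTDP1-transfected Tdp1-null chicken DT40 cells were treated with library compounds minus camptothecin and grown for at least 48 hr at 37 °C, after which cellular ATP was quantified by luminescence.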
HepG2 tox: kills HepG2 cells in TGF-b inhibitor counter-screen; Potency, µM (top dose mostly 46.1 µM), without a hit: top-dose activity change, negative = cytotoxicity, hits mostly cytotoxic; HepG2 CAGA-GFP viability, ATP luminescence, 18 h; AID 588856; 410,000 compounds, 0.76% hits; note: potency is the fitted concentration of half-maximal effect
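CellTiter-Glo luminescence gave cytotoxicity after 18 hours at 37 degrees C. The cells were HepG2 CAGA-GFP in 1% FBS DMEM, stimulated with 500 pg/mL TGF-beta after compound addition. %Activity was normalised to no-cell wells (complete cell-killing) and DMSO (no toxicity), and curves were fitted and classified.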
DT40 TDP1 CPT: growth inhibition of DT40 Tdp1-/-;hTDP1 cells with camptothecin (screen for TDP1 inhibitors). chicken DT40 Tdp1-/-;hTDP1 cells + 20 nM CPT, ATP luminescence, 48 h. Potency, µM (top dose mostly 46.2 µM), without a hit: at the top dose activity change, negative = growth inhibition, usual class: inhibitors. 420,000 compounds, 12% hits. AID 686979; note: potency is the fitted concentration of half-maximal effect; % is set by controls: 0 for no effect and ±100 for the full control effect; nearly all actives have a fitted effect of over 55% in size
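Cell growth measured by CellTiter-Glo luminescence after a minimum 48 h, 37 C compound exposure with 20 nM CPT in Tdp1-knockout DT40 cells stably expressing hTDP1, seeded 400/well; qHTS titration format.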
TGFb inhibitor: blocks TGF-b signaling; HepG2 CAGA-GFP TGF-b/SMAD3 reporter, GFP fluorescence, 18 h; TGF-beta stimulated, 500 pg/mL final; Potency, µM (titrated, usually from 46.1 µM), for inactives: at the top dose activity, negative = inhibition, actives largely listed as inhibitors; 410,000 compounds, 1.2% hits; AID 588855; note: potency is the fitted concentration of half-maximal effect; % is set by controls: 0 for no effect and ±100 for the full control effect; nearly all actives have a fitted effect of over 65% in size
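Smad-responsive CAGA-GFP expression was quantified in HEPG2 cells exposed to compounds and 500 pg/mL final TGF-beta for 18 h at 37 degrees C; unstimulated wells defined full inhibition.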
TDP1 block: blocks human tyrosyl-DNA phosphodiesterase 1. AID 485290. recombinant TDP1, AlphaScreen DNA substrate cleavage. Potency, µM (series often up to 130 µM), for the others: top-dose activity change, negative = inhibition, most hits filed as inhibitors. 350,000 compounds, 0.28% hits. Q9NUW8; note: potency is the fitted concentration of half-maximal effect; % is set by controls: 0 for no effect and ±100 for the full control effect; nearly all actives have a fitted effect of over 40% in size
Target sequence (Q9NUW8 whole entry, looked up): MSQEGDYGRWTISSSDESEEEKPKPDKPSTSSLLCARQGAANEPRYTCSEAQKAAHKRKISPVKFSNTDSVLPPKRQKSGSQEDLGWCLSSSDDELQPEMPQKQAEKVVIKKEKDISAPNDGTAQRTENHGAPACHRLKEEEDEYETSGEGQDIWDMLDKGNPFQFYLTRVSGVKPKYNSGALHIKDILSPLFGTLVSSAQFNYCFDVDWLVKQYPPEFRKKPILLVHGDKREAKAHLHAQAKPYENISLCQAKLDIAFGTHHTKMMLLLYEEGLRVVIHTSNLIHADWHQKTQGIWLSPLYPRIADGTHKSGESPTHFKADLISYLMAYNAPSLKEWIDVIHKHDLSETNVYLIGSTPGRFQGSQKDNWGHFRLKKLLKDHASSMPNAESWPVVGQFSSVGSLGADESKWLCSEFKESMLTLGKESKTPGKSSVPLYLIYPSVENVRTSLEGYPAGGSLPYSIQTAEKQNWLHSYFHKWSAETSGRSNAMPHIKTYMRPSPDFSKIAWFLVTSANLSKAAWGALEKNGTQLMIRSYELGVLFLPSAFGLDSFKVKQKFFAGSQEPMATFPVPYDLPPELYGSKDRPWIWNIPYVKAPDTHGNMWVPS
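E. coli-derived human Tdp1, 1 nM final. Cpd preinc 15 min RT; substrate 15 nM final, 5 min RT; AS bead mix 10 ug/ml final, 10 min RT. Signal loss = tyrosine-FITC cleavage. No-enzyme wells = max signal.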
* hit, by the source's call; ? = inconclusive; / = no result given. Unless noted, calls come from the whole dose curve; as a rule, active = well fitted curve in the direction sought with a large enough effect; inconclusive = small, poorly fitted or top-dose-only effect, or another doubt; inactive = no such curve, though single readings can be large; an effect the other way counts as inactive or inconclusive.

SMILES	IL1B secr inh	TDP1 cell noCPT	HepG2 tox	DT40 TDP1 CPT	TGFb inhibitor	TDP1 block
CN(C)C(CNC(=O)c1ccc(C(F)(F)F)cc1)c1ccco1 (stereo not given)	7	6%	2%	-4%	-4%	1%
COc1cccc(CNC(=O)Cn2ccc([N+](=O)[O-])n2)c1	-12	-3%	-18%	-6%	3%	/
CN(C)C(=O)c1ccc(-c2nccc(-n3ccnc3)n2)cc1	/	-11%	/	?	/	/
Cc1cc(C)cc(NC(=O)CSc2nc3sc4c(c3c(=O)[nH]2)CCCC4)c1	/	-29%	5%	-21%	-1%	2%
COc1ccc(/C=C\c2onc(C)c2S(=O)(=O)N2CCC(C(=O)Nc3ccccc3OC)CC2)cc1	/	23µM*	-18%	?	?	5%
COc1ccc(-c2csc(NC(=O)CCn3cnc4ccccc4c3=O)n2)cc1OC	?	18µM*	-21%	?	-9%	3%
Cc1ccc(-n2nc3c(=O)n(C(C)C(=O)NCCCc4ccccc4)nc(C)c3c2C)cc1 (stereo not given)	-9	9.2µM*	-25%	16µM*	?	1%
O=c1c2ccccc2nc(/C=C/c2cccnc2)n1CCc1ccccc1	-71*	13µM*	-57%	15µM*	-6%	/
C[N+]1(C)CCC(=C2c3ccccc3CC(=O)c3sccc32)CC1	-6	?	-7%	26µM*	11%	-4%
CCOC(=O)C1=C[C@@H](C(C)(C)C)N(S(=O)(=O)c2ccc(C)cc2)[C@H]1c1ccc(C#N)cc1	33	-75%	-31%	?	-24%	/
O=C(N/N=C/c1cccn1-c1ccc([N+](=O)[O-])cc1)c1cccnc1	38	26µM*	-18%	13µM*	?	1%
O=S(=O)(Nc1cc(O)cc2cccnc12)c1ccc(Br)s1	/	/	/	/	/	23%
CCOC(=O)c1c(NC(=O)C(=O)N/N=C/c2ccccc2O)sc2c1CCCCC2	40	3.3µM*	-3%	2.9µM*	9%	4%
CC1CCCCN1S(=O)(=O)c1ccc(C(=O)Nc2nnc(-c3ccncc3)o2)cc1 (stereo not given)	10	?	-31%	?	?	10%
CCSc1nc2c(c(=O)n(C)c(=O)n2C)n1Cc1ccc(Cl)cc1	0	18µM*	-30%	21µM*	?	/
Cc1c(C(=O)NCc2ccccc2Cl)sc2nc(-c3ccc(F)cc3)cn12	/	16µM*	-19%	?	?	-3%
COc1ccc(S(=O)(=O)Nc2ccc3c(c2)N(C(C)=O)CCC3)cc1OC	-4	?	1%	?	-6%	/
COc1ccc(CCn2c(=O)c3cccnc3n(Cc3ccc([N+](=O)[O-])cc3)c2=O)cc1OC	8	16µM*	3%	?	12%	0%
O=C(c1cccc(F)c1)N1CCN(C(=O)c2nn3cccnc3c2Cl)CC1	4	1%	0%	10%	?	3%
CCCN1CNc2c(c(=O)[nH]c(=S)n2CCc2ccccn2)C1	/	-26%	/	-16%	/	0%
CC(=O)N1CCC(C(=O)N2CCN(S(=O)(=O)c3ccc(Cl)s3)CC2)CC1	0	?	14µM*	-29%	-16%	/
O=C1N(Cc2cccnc2)C[C@@H]2C[C@@H](c3ccccc3C#Cc3ccccc3)N3CCC[C@@]123	-11	16µM*	-26%	29µM*	?	5%
O=C(NC(=S)Nc1ccc(NC(=O)c2cccs2)cc1)c1cc2ccccc2o1	8	?	-15%	13µM*	-5%	-4%
O=C(Cc1c(F)c(F)c(F)c(F)c1F)Nc1nc(-c2ccccc2)cs1	-79*	16µM*	-27%	?	?	7%
CCc1cc2ccc(C)cc2nc1SCC(=O)c1ccc(NC(C)=O)cc1	-61*	-22%	-26%	-22%	?	1%
SMILES	IL1B secr inh	TDP1 cell noCPT	HepG2 tox	DT40 TDP1 CPT	TGFb inhibitor	TDP1 block
COc1ccc(C(=O)n2c(-c3ccco3)nc3ccccc32)cc1	-6	4.1µM*	-30%	6.5µM*	-12%	7%
O=C(C[N+]1(CC(O)c2ccccc2)CCCCC1)c1ccccc1 (stereo not given)	/	-10%	23%	?	17%	/
O=C(CSc1nc2ccccc2c(=O)n1-c1ccc(F)cc1F)Nc1ccc(N2CCOCC2)cc1	-6	21µM*	-32%	23µM*	-24%	5%
O=S(=O)(NC(CO)Cc1ccccc1)c1cc(Cl)ccc1F (stereo not given)	21	-3%	5%	9%	3%	/
COc1cccc(NC(=O)C2CC(=O)N(c3ccc(Br)cc3)C2)c1 (stereo not given)	/	-8%	-3%	-2%	6%	/
CCCCCCC[n+]1ccc(/C=C/c2c[nH]c3ccccc23)cc1	/	0.32µM*	-18%	0.28µM*	177%	/
Cc1ccc(O)c(-c2cc(C(=O)Nc3ccc(S(=O)(=O)Nc4nccc(C)n4)cc3)[nH]n2)c1	-4	-25%	12%	-31%	0%	/
CCCCC1CCC(C(=O)N(CCOC)c2c(N)n(CC(C)C)c(=O)[nH]c2=O)CC1 (stereo not given)	-2	?	-10%	9%	-2%	-11%
CCOC(=O)Nc1ccc2c(c1)N(C(=O)CN1CCN(C)CC1)c1ccccc1S2	-9	?	-37%	?	2%	2%
CCCCN1CC(c2nc3ccccc3n2CCCCOc2c(C)cccc2C)CC1=O (stereo not given)	/	7.3µM*	-118%	12µM*	?	3%
COC(=O)c1ccc2nc(-c3cccc(Br)c3)c(CC3CCCCC3)n2c1	60	?	/	?	/	/
COC(=O)C1Cc2ccccc2CN1C(=O)CCl (stereo not given)	-97*	15µM*	-31%	15µM*	-15%	6%
CN1CCN(C2=Cc3ccc(Cl)cc3Sc3ccc(F)cc32)CC1	-71*	21µM*	-89%	23µM*	?	8%
OC[C@@H]1OC(O)[C@@H](O)[C@H](O)[C@H]1O (stereo not given in full)	/	/	/	/	/	6%
COc1ccc(NC(=O)C(=O)c2cn(CC(=O)N3CCCC3)c3ccccc23)cc1OC	-27	13µM*	-31%	16µM*	-17%	7%
Cc1cccc(N2CCN(C3(c4ccccc4)C(=O)c4ccccc4C3=O)CC2)c1C	/	-16%	-13%	-21%	-6%	5%
COCCCNC(=O)c1c(-c2ccccc2)c(-c2ccccc2)nn(C)c1=O	/	-11%	-21%	-21%	?	-2%
CCCn1c2ccc(F)cc2c2nnc(NN)nc21	7	?	-28%	?	?	5%
